This is part of a sample that, as a whole, favours compounds with a hit. Of some 83,000 tested, about 20% had one in any assay.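 Assay: single dose, 48 h. Readout: percent growth (0 = no net growth; negative = cell death). Active: <10.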 A number with no mark means an inactive call. Activity calls are given as the source filed them.
The molecules below were run on HL-60(TB) leukemia (assay: NCI-60 one-dose screen, 48 h (100 = growth as untreated, 0 = no growth, -100 = all killed)). Conditions: 10 µM unless noted.
In the case of `O=CN1N=C(c2ccc(Cl)cc2)CC1c1cccc(Nc2ccnc3cc(C(F)(F)F)ccc23)c1` (stereo unspecified), the growth is reported as 31.6%. In the case of `CCN(CC)S(=O)(=O)c1ccc(O)c(NC(=O)c2[nH]c(C)c(C(C)=O)c2CCc2ccc(Cl)cc2)c1`, the growth is reported as 39.6%. For `O=C1OCC2=C1C(c1cccc(Cl)c1)c1cc3c(cc1N2CCO)CCC3` (stereo unspecified), the growth was -26.3% (active). `C[n+]1ccc(C#N)c2ccccc21` gave a growth of 70.3%. `CN(Cc1cnc2nc(N)nc(N)c2n1)c1ccc(C(=O)N[C@@H](CCc2nn[nH]n2)c2nn[nH]n2)cc1` showed a growth of 31.9%. For `c1cnc2[nH]cc(-c3csc(-c4cn(CCCN5CCCCC5)c5ccccc45)n3)c2c1`, the growth was -2.66% (active). Work on `O=C(Nc1ccc(Cl)cc1)N1NC(c2ccc(Cl)cc2)C=C1c1ccccc1` (stereo unspecified) yielded a growth of 80.3%. `C=C1CC[C@@H]2C(C)(C)[C@@H](O)CC[C@@]2(C)[C@@H]1COc1ccc2ccc(=O)oc2c1` was tested, and the growth was 69.1%. For `CCCCCCCCCCCCCCn1cc(C2=C(c3coc4ccc(OC)cc34)C(=O)NC2=O)c2ccccc21`, the growth was 129%. With `CCCc1c(CC)c(=N)c2ccccc2n1C` the growth was 32.7%. Work on `C/C(=N/NC(=O)c1sc(=S)n(C)c1N)c1cc2cc(Cl)ccc2o1` yielded a growth of 113%. `Cc1cc(NCc2cc(Nc3ccnc4cc(Cl)ccc34)ccc2F)nc(N2CCCC2)n1` was tested, and the growth was -59.5% (active). `CSc1nc2c(c(=O)[nH]1)C1(C(=O)Nc3ccccc31)c1c(nc(SC)[nH]c1=O)N2` gave a growth of 107%. In the case of `CCOc1nc(-c2ccccc2)cc2c(O)c(-c3nnco3)[nH]c(=O)c12`, the growth is reported as 34.6%. `CC[C@H](C)[C@H]1NC(=O)[C@@H](N[C@](C)(O)[C@@H](N)CC(C)C)[C@@H](C)OC(=O)[C@H](Cc2ccc(OC)cc2)N(C)C(=O)[C@@H]2CCCN2C(=O)[C@H](CC(C)C)NC(=O)[C@@H](C)C(=O)[C@H](C(C)C)OC(=O)C[C@@H]1O` was tested, and the growth was -27.7% (active). Molecule `CCNC(=O)Oc1ccc(/C(=C(\C)c2ccc(Cl)cc2)c2ccc(OCCN3CCCCC3)cc2)cc1` has a growth of 16.8%. For `CCC(=O)NC1=C(Cl)C(=O)C(NC(=O)CC)=C(Cl)C1=O`, the growth was -51.1% (active). In the case of `O=C(Cc1c(F)cccc1Cl)Nc1ccc(S(=O)(=O)Nc2ncccn2)cc1`, the growth is reported as 120%. With `Cc1cc([N+](=O)[O-])ccc1NC(=O)c1ccc2c(c1)nc(-c1ccccc1)n2C1CCCCC1` the growth was 64.7%. `O=C(COc1ccc(Cl)cc1Cl)N1N=C(c2ccc(Cl)cc2Cl)CC1(O)c1cc(F)c(Cl)cc1Cl` (stereo unspecified) was tested, and the growth was -97.5% (active). In the case of `O=C(/C(=C/c1ccc([N+](=O)[O-])cc1)SCc1ccc(F)cc1)c1ccc(F)cc1`, the growth is reported as 68.8%. For `CSCCC1NC(=O)C(C(C)=Nc2ccccc2)=C1O` (stereo unspecified), the growth was 117%. For `COc1cc(/C=C/c2cc(/C=C/c3ccc(O)c(OC)c3)n(C(=O)Nc3ccc(C)cc3)n2)ccc1O`, the growth was -28.2% (active). `O=C(CCCCCCCCC(=O)Nc1cccc(C2=NCCN2)c1)Nc1cccc(C2=NCCN2)c1` was tested, and the growth was 81.9%. With `COc1ccc(C2=Nn3c(nnc3-c3cc(Cl)cc(Cl)c3Cl)SC2)cc1` the growth was -32% (active). `O=C(Nc1ncc(Cc2ccccc2)s1)c1sc2ccccc2c1Cl` was tested, and the growth was -9.41% (active). `CN(Cc1cccc(C(F)(F)F)c1)C(=O)[C@@H](CC(=O)N1CCC(N2CCCCC2)CC1)N1C(=O)[C@@H](N2C(=O)OC[C@@H]2c2ccccc2)[C@H]1/C=C/c1ccccc1` was tested, and the growth was 70.1%. `O=C(c1ccccc1)N1N=C(c2ccc(-n3ccc(C(F)(F)F)n3)c(F)c2)CC1c1ccc[nH]1` (stereo unspecified) showed a growth of 101%. `COc1ccc(/C(C#N)=C/c2ccccc2OC)cc1` was tested, and the growth was -0.826% (active). For `CC(=O)NC(CCc1ccc(Cl)c(Cl)c1)c1cccc(O)c(=O)c1` (stereo unspecified), the growth was -16.5% (active). Molecule `Cc1nc2c(ccc3ccccc32)s1` has a growth of 84.2%. `C/C(=C\c1ccc([N+](=O)[O-])cc1)C(=O)O` gave a growth of 105%. Molecule `CCN1CCC(CCOC)(CN2c3ccccc3Sc3ccc(Cl)cc32)C1` (stereo unspecified) has a growth of 58.5%. `CNC(=O)c1cc(Oc2ccc3c(c2)sc2nc(-c4ccc(N)cc4)cn23)ccn1` was tested, and the growth was 2.04% (active). Molecule `Clc1ccc(N2N=C(c3cccc(Nc4ccncc4)c3)CC2c2ccccc2)cc1` (stereo unspecified) has a growth of 85.4%. `O=C1/C(=C/c2ccccc2O)C(=S)SN1Cc1ccco1` gave a growth of 92%.

— PubChem BioAssay (NCI)
